Over roughly 110,000 compounds, “z-score” has its median near -0.1; the highest 2% begin near 2. Only a selection was taken, and the highest values are over-represented in it overall. The source made the active and inactive calls.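 Rule for the calls: active = z-score in the third read window above 3 or below -3; inactive = the rest.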
target: Metabotropic glutamate receptor 8 (Rattus norvegicus) (UniProt P70579); assay: mGluR8 Gi/Go-coupled signaling modulation – cell-based, rat, thallium flux, HTS, primary screen (AID 488969); settings: HEK293 rat mGluR8, GIRK (G protein-gated inwardly rectifying potassium channel) thallium flux, FluoZin2; at 10 µM; stronger effect = higher value; submaximal glutamate (EC20) added with thallium
Sequence (P70579 whole entry, looked up): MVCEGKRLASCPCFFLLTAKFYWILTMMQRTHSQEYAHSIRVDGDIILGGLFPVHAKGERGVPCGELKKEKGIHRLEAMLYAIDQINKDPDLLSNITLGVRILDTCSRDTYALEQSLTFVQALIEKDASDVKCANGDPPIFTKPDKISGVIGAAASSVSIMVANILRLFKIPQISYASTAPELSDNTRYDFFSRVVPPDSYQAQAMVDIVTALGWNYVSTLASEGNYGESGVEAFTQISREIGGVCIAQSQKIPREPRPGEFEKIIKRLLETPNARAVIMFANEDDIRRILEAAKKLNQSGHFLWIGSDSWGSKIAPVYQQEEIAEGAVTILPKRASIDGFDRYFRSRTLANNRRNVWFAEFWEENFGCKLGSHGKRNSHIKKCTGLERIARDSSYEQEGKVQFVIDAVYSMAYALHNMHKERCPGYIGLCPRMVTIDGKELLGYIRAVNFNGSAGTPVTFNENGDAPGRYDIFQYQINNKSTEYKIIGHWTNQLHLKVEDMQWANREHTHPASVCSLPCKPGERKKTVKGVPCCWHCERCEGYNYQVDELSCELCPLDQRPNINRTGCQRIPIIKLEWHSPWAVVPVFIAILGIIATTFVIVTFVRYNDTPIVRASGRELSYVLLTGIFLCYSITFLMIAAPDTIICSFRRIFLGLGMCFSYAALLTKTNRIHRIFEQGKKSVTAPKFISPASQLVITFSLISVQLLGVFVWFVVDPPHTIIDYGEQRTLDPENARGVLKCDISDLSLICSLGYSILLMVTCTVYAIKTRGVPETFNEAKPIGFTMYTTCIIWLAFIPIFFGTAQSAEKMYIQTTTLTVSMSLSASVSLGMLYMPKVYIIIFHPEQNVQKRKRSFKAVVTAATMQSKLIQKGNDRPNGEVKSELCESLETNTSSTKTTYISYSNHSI

SMILES	z-score
O=C(CSc1nnc(-c2ccc(F)cc2)o1)Nc1ccccc1N1CCOCC1	-0.906
COc1ccc(OC)c(NC(=O)C(=O)NNC(=O)c2cccs2)c1	1.69
CCOc1cc2[nH]c(=S)n(C(C)C)c(=O)c2cc1OCC	9.84 (active)
CC(Oc1ccc(Cl)cc1)C(=O)NNC(=S)NC(=O)c1ccco1 (stereo not given)	5.62 (active)
O=C(NCC1CCCO1)c1ccc2c(=O)n(CC3CCCO3)c(=S)[nH]c2c1 (stereo not given)	0.352
S=c1[nH]nc(-c2ccc3ccccc3n2)n1-c1cc(Cl)cc(Cl)c1	2.18
COc1cc2nc(-c3cccs3)oc(=O)c2cc1OC	-0.693
CCC(=O)NC(NC(=S)Nc1c(C)n(C)n(-c2ccccc2)c1=O)C(Cl)(Cl)Cl (stereo not given)	-0.491
CCOc1ccc(/C=C2/C(=O)N(c3ccc(OC)cc3)C(=S)N2CC(=O)OC)cc1OCC	0.273
O=C(c1ccccc1)N1CCN(Cc2ccccc2)CC1	-0.853
O=C(Nc1ccccc1)c1cnc2n(c1=O)CCS2	-0.146
COCc1cc(=O)[nH]c(Nc2nc(C)c3ccccc3n2)n1	-0.43
O=C(CSc1nc2ccccc2[nH]1)Nc1ccc2c(c1)CCC2	-0.809
Cc1c(O)nc(SCC(=O)Nc2ccc3c4c(cccc24)CC3)n(-c2ccccc2)c1=O	-0.768
Cc1ccc(Cl)cc1NC(=O)Cn1cccc1	-0.44
CN(C)CCCNC(=O)COc1ccc(Br)cc1Cl	0.032
COc1ccc(C(=O)NN(c2ccccc2)c2ccccc2)cc1	-0.0602
O=C(Nc1nnc(-c2ccc(Cl)cc2)o1)c1ccccc1Br	5.35 (active)
Cc1nc2ccccc2c(=O)n1/N=C/c1ccncc1	-0.171
Cc1ccc(C2CC2C(=O)NNC(=S)Nc2cccc(Cl)c2)cc1 (stereo not given)	5.51 (active)
O=S(=O)(c1ccccc1)n1nc(-c2ccccc2)nc1NCc1ccco1	-0.0427
O=S(=O)(Nc1nc(-c2sccc2Cl)cs1)c1cc(Cl)ccc1Cl	3.41 (active)
S=c1[nH]nc(-c2ccc3ccccc3n2)n1-c1ccc(Cl)cc1	0.934
CCOC(=O)C1=C(C)N(c2ccc(OC)cc2)C(=O)/C1=C\c1cccs1	-0.132

SMILES	z-score
CCOC(=O)N1CCN(Cc2nc(N)nc(Nc3ccc(OCC)cc3)n2)CC1	-0.27
CC1(C)Cc2c(sc3c2c(=N)n(Cc2ccco2)c(=O)n3Cc2ccccc2)CO1	-0.918
CCCN1CNC(=S)N(c2ccc(C(=O)OCC)cc2)C1	-2.04
COc1ccccc1C(=O)NCC1CCN(c2ccc(S(=O)(=O)N3CCOCC3)cc2)CC1	-0.35
CCN(CC)C(=O)C1CC(=O)OC12CCCCC2 (stereo not given)	-0.477
Cc1ccc(Nc2nnc(-c3ccncc3)s2)c(Br)c1	0.13
CN(CCOC(=O)C1c2ccccc2Oc2ccccc21)C(C)(C)C	0.442
CCCCSCCCNC(=O)Nc1cccc(OC)c1	-0.211
CCN1C(c2ccccc2)=C(c2ccccc2)S/C1=C/C=C1\SC(=S)N(C)C1=O	-0.0724
CC(C(=O)Nc1ccc(Cl)cc1)c1ncc(C(F)(F)F)cc1Cl (stereo not given)	-0.108
CC(NC(=S)Nc1ccccc1OC(F)F)C(C)(C)C (stereo not given)	-0.263
Brc1ccc(C2=CC(c3cccs3)n3ncnc3N2)cc1 (stereo not given)	-1.55
COc1ccc2c(c1)C(NC(=O)C(F)(F)F)CC2=O (stereo not given)	0.142
CCOc1nc(N(C)C)nc(-n2nnc(C(C)=O)c2C)n1	-0.22
CC(C)CN(/C=N/c1sc2c(c1C#N)CCCCC2)CC(C)C	2.9
CC1CCc2nc(NC(=O)CN3CCN(Cc4ccc5c(c4)OCO5)CC3)sc2C1 (stereo not given)	2.47
O=C(NC1CC1)C1CCCN1S(=O)(=O)c1ccc2ccccc2c1 (stereo not given)	-0.112
Cc1ccc(S(=O)(=O)NC(CC(C)C)C(=O)NCc2ccco2)cc1 (stereo not given)	0.0163
COc1ccc(N/C(C)=C2/C(=O)C(=O)N(CCO)C2c2ccc([N+](=O)[O-])cc2)cc1 (stereo not given)	-0.701
O=C(NC(=S)Nc1ccccn1)c1cncc(Br)c1	0.829
Cn1ccnc1SCC(=O)Nc1ccccc1	0.326
COc1ccccc1NC(=S)N/N=C/c1cccc(C)c1	0.651
Cc1nnc(SCC(=O)NCc2ccco2)n1-c1ccccc1	-0.0052
O=c1c2ccccc2sc2ccc(Cl)cc12	-0.316

SMILES	z-score
Cc1cccc(-n2c(C)nc3c(cnn3-c3ccc(F)cc3)c2=O)c1	1.02
CCc1ccc(OCCOCC(O)CNC(C)CC)cc1 (stereo not given)	0.0842
S=c1[nH]nc(COc2ccccc2)n1/N=C/c1cccs1	0.649
CCN(CC)S(=O)(=O)c1cccc(-c2nnc(C(=O)c3ccc(C(F)(F)F)cc3)o2)c1	-0.091
Cc1cc(/C=C(\C#N)C(=O)Nc2ccccc2)c(C)n1-c1ccc2c(c1)OCO2	-0.335
Cc1ccccc1C(=O)NC(=S)NCC(=O)c1ccccc1	-0.0957
COc1cccc(/C(O)=C2/C(=O)C(=O)N(CCN(C)C)C2c2ccccn2)c1 (stereo not given)	-0.249
CCSc1nnc(NC(=O)c2ccc3ccccc3n2)s1	11.8 (active)
O=[N+]([O-])c1ccccc1-c1cc(-c2ccccc2O)n[nH]1	-0.676
COc1nc(N/N=C/c2cc3c(cc2Br)OCO3)nc(N2CCOCC2)n1	-0.297
COc1ccc(NC(=O)CSc2nnc(-c3ccccn3)n2Cc2ccco2)cc1OC	5.76 (active)
Cc1ccc(-n2c(SCC(=O)N3CC(=O)Nc4ccccc43)nc3ccccc3c2=O)cc1	-0.279
CC(=O)Nc1ccccc1Nc1cc(C#N)c(C#N)cc1[N+](=O)[O-]	-0.00232
O=C(NCc1cccs1)c1ccccc1C(=O)NCc1cccs1	-0.214
C=CCNCc1cccn1-c1sc2c(c1C#N)CCCC2	2.43
O=C(NC(=S)Nc1nc2ccccc2s1)c1cccs1	11.7 (active)
Cc1nc2cc(-c3cccs3)[nH]n2c(=O)c1C	-0.15
N#Cc1c(NC(=S)NC(=O)c2ccccc2)sc2c1CCC2	0.849
COc1cccc(/C=c2\s/c(=C/C(=O)c3ccc(C)cc3)[nH]c2=O)c1OC	1.51
S=C(Nc1ccc(Oc2ccccc2)cc1)NC1CCCC1	7.92 (active)
COc1cccc(C2C3=C(CC(C)(C)CC3=O)Nc3cc4c(cc32)OCO4)c1 (stereo not given)	2.12
COC(=O)c1c(NC(=S)Nc2ccccc2Cl)sc(C)c1C	0.827
